According to PubChem BioAssay AID493194 (Broad Institute, 2011):
Results with a measured potency or affinity are listed apart. Inconclusive results are not listed. Activity calls are given as the source filed them.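 Rule for the calls: active = a valid curve of falling signal whose half-effect concentration is at most ten times the top tested dose; inconclusive = flat curve at 30 to 70% inhibition, or poor fit; inactive = signal rise, flat within 30%, or potency beyond limit.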

molecular target: Scavenger receptor class B member 1 (Mus musculus) (UniProt Q61009); assay: inhibitors of SR-BI mediated HDL lipid uptake, dose response, ldlA[mSR-BI] cells, fluorescence, cherry pick (AID 493194); settings: CHO ldlA[mSR-BI] DiI-HDL uptake fluorescence, 3 h; series mostly up to 35 µM; activity change, negative = inhibition: at the top concentration;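 note: CHO cells lacking LDL receptor and overexpressing mouse SR-BI; cellular uptake of fluorescently labeled HDL measured as cell fluorescence; 0% = median of neutral control wells and -100% = median of positive control wells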
Sequence (Q61009 whole entry, looked up): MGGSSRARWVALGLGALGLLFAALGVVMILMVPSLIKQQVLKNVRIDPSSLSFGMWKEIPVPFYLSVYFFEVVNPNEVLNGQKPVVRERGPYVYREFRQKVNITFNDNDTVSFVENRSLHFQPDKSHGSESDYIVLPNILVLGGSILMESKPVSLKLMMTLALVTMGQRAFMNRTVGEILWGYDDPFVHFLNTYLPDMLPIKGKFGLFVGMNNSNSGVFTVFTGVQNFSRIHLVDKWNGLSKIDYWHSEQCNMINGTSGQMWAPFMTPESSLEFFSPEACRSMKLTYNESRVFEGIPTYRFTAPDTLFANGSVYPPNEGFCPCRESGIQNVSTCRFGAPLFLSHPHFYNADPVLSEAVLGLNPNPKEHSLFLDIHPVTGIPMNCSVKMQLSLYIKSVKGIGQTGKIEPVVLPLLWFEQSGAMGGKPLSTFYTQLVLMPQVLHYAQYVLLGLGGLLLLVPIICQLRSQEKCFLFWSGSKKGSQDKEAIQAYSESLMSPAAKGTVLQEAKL

Activity change, negative = inhibition, inactive:
Cc1cccc(N2CCN(C(=O)CN(C)S(=O)(=O)c3ccc4c(c3)CCC(=O)N4)CC2)c1C 22.7%
Cc1nn(Cc2ccccc2)c(C)c1NC(=O)c1cc2nc(-c3ccco3)cc(C(F)(F)F)n2n1 -9.64%
C=CCOC(=O)c1[nH]c2c(c1C)C(=O)CC(c1cc(OC)c(OC)c(OC)c1)C2 (centres undefined) -2.34%
CN(C)c1ccc(/C=C2\Oc3ccc(C#Cc4cccc(N)c4)cc3C2=O)cc1 5.11%
COc1ccc2c(c1)-c1c(sn(-c3ccc(OC)c(OC)c3)c1=S)C(C)(C)N2 -50.3%
Cc1ccc(NC(=O)CSc2nnc([C@H](C)NC(=O)OC(C)(C)C)o2)c(C)c1 -7.58%
CN(C(=O)COC(=O)c1c2c(nc3ccccc13)/C(=C/c1cccc([N+](=O)[O-])c1)CCC2)C1CCS(=O)(=O)C1 (centres undefined) -8.72%
CCCOC1CCCN(C(=O)c2cc(COc3cncc(Cl)c3)on2)C1 (centres undefined) 27.2%
CC(=O)c1c(C)[nH]c(C(=O)Nc2ccc(C)c(S(=O)(=O)Nc3ccc(C)cc3C)c2)c1C 0.571%
Cc1ccc2nc3c(c(C(=O)OCC(=O)N(C)C4CCS(=O)(=O)C4)c2c1)CCCC3 (centres undefined) 43.9%
CCC(C)n1ncn(-c2ccc(N3CCN(c4ccc(OCC5COC(Cn6cncn6)(c6ccc(Cl)cc6Cl)O5)cc4)CC3)cc2)c1=O (centres undefined) -26.7%
COc1cccc(-c2csc(N3CCN(C(=S)Nc4cccc(C)c4)CC3)n2)c1 -23.2%
CCOc1ccccc1NC(=O)N1C2CCCC1CC(NC(=O)C1CC1)C2 (centres undefined) 31.7%
O=S(=O)(c1ccccc1)c1cnc(-c2ccccc2)nc1N1CCCCC1 -21.5%
